Test results published in PubChem BioAssay AID624125 (The Scripps Research Institute Molecular Screening Center, 2012).
Where “and” joins values, the source holds several entries; their conditions need not be identical. Equal values may be shown once. Out of some 360,000 compounds screened, about 2,600 (0.72%) were called active. The sample holds actives, similar compounds and a random draw of the others, so the mix is not that of the screen.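 The calls were made as follows: active = inhibition above its plate's cutoff, the mean inhibition of sample wells plus 3 SD (cut at about 27% in these data); inactive = the rest.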 Some compounds were tested as several samples or in several runs, with calls that do not always agree.

Biological target: Muscarinic acetylcholine receptor M4 (Homo sapiens) (UniProt P08173)
Test: CHRM4 blockers of acetylcholine calcium response – CHO cells, Fluo-8 calcium fluorescence, primary screen (AID 624125);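 also: 0% = acetylcholine EC80 with DMSO and 100% = DMSO without agonist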
Settings: CHO-hM4 cells, ACh EC80, Fluo-8 calcium fluorescence; at 3 µM; stronger effect = higher value

Sequence of Muscarinic acetylcholine receptor M4 (Homo sapiens) (P08173 whole entry, looked up): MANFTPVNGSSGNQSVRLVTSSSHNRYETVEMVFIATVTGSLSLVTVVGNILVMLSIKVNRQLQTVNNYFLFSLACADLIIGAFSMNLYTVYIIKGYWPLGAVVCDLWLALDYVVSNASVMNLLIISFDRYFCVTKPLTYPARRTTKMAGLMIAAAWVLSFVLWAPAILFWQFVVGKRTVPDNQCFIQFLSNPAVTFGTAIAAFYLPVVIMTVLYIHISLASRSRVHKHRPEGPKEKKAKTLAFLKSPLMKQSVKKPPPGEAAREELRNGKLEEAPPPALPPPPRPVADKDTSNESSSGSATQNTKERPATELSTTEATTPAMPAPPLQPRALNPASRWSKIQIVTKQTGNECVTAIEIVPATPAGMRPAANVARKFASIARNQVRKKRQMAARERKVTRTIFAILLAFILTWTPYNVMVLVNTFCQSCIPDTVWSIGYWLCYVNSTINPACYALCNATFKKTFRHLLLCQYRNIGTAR

| SMILES | inhibition |
| --- | --- |
| CSCCC(NS(=O)(=O)c1ccccc1F)C(=O)N1CC=C(c2ccccc2)CC1 (stereo unspecified) | 3.15% (inactive) |
| Cc1ccc(C2Nc3ccccc3C(=O)N2CCN2CCNC2=O)cc1 (stereo unspecified) | -5.69% (inactive) |
| O=C(c1ccccc1F)N1CCN(S(=O)(=O)c2ccc(Br)cc2)CC1 | 3.23% (inactive) |
| O=C1CSC(c2ccc(Cl)cc2)N1 (stereo unspecified) | 27.7% (active) |
| C=CCn1c(SCC(=O)NCc2ccccc2)nnc1-c1cc(Br)ccc1O | 10.6% (inactive) |
| O=C(CSc1ccc(-c2ccc(-n3cccn3)cc2)nn1)Nc1ccc([N+](=O)[O-])cc1 | 101% (active) |
| Cc1ccc(C(=O)OCC(=O)NC(=O)Cc2ccccc2)c(O)c1 | 3.16% (inactive) |
| COc1ccc(S(=O)(=O)N(C)C[C@H]2Oc3ccc(NS(=O)(=O)c4cccs4)cc3CC(=O)N([C@H](C)CO)C[C@H]2C)cc1 | 5.37% (inactive) |
| COc1cccc2sc3cc(NCC[C@@H]4CCCN4C)ccc3c(=O)c12 | -7.94% (inactive) |
| C=C(C)c1cccc(C(C)(C)NC(=O)NC2CCCC2)c1 | 4.8% (inactive) |
| Cc1cc(=O)n2nc(N3CCCC3C(=O)NCCCN3CC(C)CC(C)C3)sc2n1 (stereo unspecified) | -11.3% (inactive) |
| Cc1cc(=O)oc2cc(NC(=O)C3CC(=O)N(Cc4ccccc4)C3)ccc12 (stereo unspecified) | -0.59% (inactive) |
| c1ccc2c(c1)OC1OC2Oc2ccccc21 | -7.83% (inactive) |
| CN(C)c1ccc(/C=C2\NC(=S)N(Cc3ccccc3)C2=O)cc1 | 44.5% (active) |
| CC1CCc2sc(C(=O)N/N=C/C3CCCCC3)cc2C1 (stereo unspecified) | -5.14% (inactive) |
| CN(C)Cc1ccccc1C1(O)c2ccccc2CSc2ccccc21 (stereo unspecified) | 22.2% (inactive) |
| CCCCc1nc2ccc(F)cc2cc1C | -4.37% (inactive) |
| Cc1ccc(C(=O)NCC(=O)OCc2nnc(-c3ccccc3)o2)cc1 | 8.37% (inactive) |
| COc1cccc(CNc2nc(NCc3cccs3)nc3ccsc23)c1 | 48.6% (active) |
| Cc1c(CN2CCCC(C(=O)c3cccc(Cl)c3)C2)c(=O)n(-c2ccccc2)n1C (stereo unspecified) | 7.63% (inactive) |
| CCN1CCN(CC(=O)c2cc(OC)c(OC)c(OC)c2)CC1 | 3.39% (inactive) |
| CN(CCO)C(=O)c1nc[nH]c1C(=O)N(C)Cc1ccccc1 | -23.3% (inactive) |
| O=C(N/N=C/c1sc(N2CCCCC2)nc1-c1cccs1)c1cccnc1 | -11.5% (inactive) |

| SMILES | inhibition |
| --- | --- |
| Cc1ccc2c(c1)N(CC(=O)N(Cc1ccccn1)Cc1ccco1)C(=O)C(C(C)C)O2 (stereo unspecified) | -6.51% (inactive) |
| CN(Cc1c(F)cccc1Cl)S(=O)(=O)c1cccs1 | -12.9% (inactive) |
| CCCOCC(O)CC(CC)C(=O)NNC(=S)Nc1ccccc1 (stereo unspecified) | -8.64% (inactive) |
| CC(C)(C)C(=O)/C(C#N)=C/c1ccc(O)cc1 | 3.63% (inactive) |
| Cn1c(=O)c2c(SCC(=O)NCC3CCCO3)nc(CC(C)(C)C)nc2n(C)c1=O (stereo unspecified) | 2.72% (inactive) |
| Cc1ccc(-c2ccc(=O)n(Cc3ccc(F)cc3Cl)n2)cc1 | 0.63% (inactive) |
| C=CC[C@@H](CC(=O)N[C@@H](CO)Cc1ccccc1)C(=O)NCCOC(=O)[C@@H](CC=C)CC(=O)OC(C)(C)C | -5.01% (inactive) |
| Cc1ccc(N(Cc2ccc(C(=O)Nc3ccccc3C(=O)NCc3ccco3)cc2)S(C)(=O)=O)cc1C | 39.7% (active) |
| COc1ccc(NC(=O)/C(Cl)=C(/Cl)S(=O)Cc2ccc(C)cc2)cn1 (stereo unspecified) | 50.8% (active) |
| CO/N=C(\C(=O)N[C@@H]1C(=O)N2C(C(=O)O)=C(COC(C)=O)CS[C@H]12)c1csc(N)n1 (stereo in doubt) | -6.4% (inactive) and 79.2% (active) and 82.7% (active) |
| Cc1cccc(CSc2nc3c(c(=O)n2C)SCC3)c1 | 30.4% (active) |
| Cc1ccc(C(C)C)cc1OCCN1CCCC1 | 9.89% (inactive) |
| CN(C(=O)CSc1nnc(-c2ccc(C(C)(C)C)cc2)n1C)C1CCS(=O)(=O)C1 (stereo unspecified) | 0.43% (inactive) |
| CCc1nc2c(OCCOc3ccc(F)cc3)cccn2c1N(C)C(=O)c1ccccc1F | 1.61% (inactive) |
| Cn1c(Cc2cccc3ccccc23)nnc1SCC(=O)N1CCN(c2cccc(Cl)c2)CC1 | -1.27% (inactive) |
| COC(=O)[C@@]12CCCN1[C@H](c1ccc(-c3ccc(F)cc3)c(OC)c1)[C@H]1C(=O)N(C)C(=O)[C@H]12 | 0.47% (inactive) |
| O=C1C(=O)N(CCCO)C(c2ccccc2)/C1=C(\O)c1ccc(Br)cc1 (stereo unspecified) | 3.51% (inactive) |
| COc1ccccc1CNc1nc(Nc2ccccc2Cl)c2sccc2n1 | 3.54% (inactive) |
| COc1cc2c(cc1OC)C(c1cccc([N+](=O)[O-])c1)=NCC2 | -14.9% (inactive) |
| COc1ccccc1CSc1ncc(-c2ccc([N+](=O)[O-])cc2)[nH]1 | -1.68% (inactive) |
| COC(=O)c1ccc2nc(-c3ccccc3)c(Cc3ccc(OC)cc3C)n2c1 | 11.4% (inactive) |
| Cc1cc(Cl)ccc1C(=O)C1CCCN(C(=O)CCN2CCCO2)C1 (stereo unspecified) | 4.93% (inactive) |
| Cc1cc(O)ccc1NC1=CC(=O)CC(C)(C)C1 | 2.61% (inactive) |

| SMILES | inhibition |
| --- | --- |
| CN(CC(=O)Nc1ccc(F)cc1)CC(=O)Nc1ccc(Cl)c(S(=O)(=O)N2CCOCC2)c1 | -7.68% (inactive) |
| C=CCn1c(N)cc(=O)nc1SCC(=O)Nc1cccc2ccccc12 | 0.21% (inactive) |
| O=C(CN1CCN(Cc2ccccc2)CC1)NC(c1ccccc1)c1ccccc1 | 44.7% (active) |
| O=S1(=O)CCN(Cc2ccccc2)CC1 | -1.75% (inactive) |
| CSc1ccc(S(=O)(=O)N2CCC(C(=O)NCc3ccncc3)CC2)cc1 | -10.4% (inactive) |
| COc1cc(/C=C2/SC(=S)N(Cc3ccccc3)C2=O)cc(OC)c1O | 34.3% (active) |
| Cc1cc(-c2nnc(SCC(=O)Nc3ccc(F)cc3)n2N)n[nH]1 | 8.94% (inactive) |
| CC(NCCO)C(=O)C12CC3CC(CC(C3)C1)C2 (stereo unspecified) | 2.3% (inactive) |
| CN1CCN(S(=O)(=O)c2cccc(C(=O)N3CCc4ccccc43)c2)CC1 | 3.72% (inactive) |
| CCN1/C(=C\c2ccc3ccccc3[n+]2CC)Sc2cc(C)ccc21 | 34% (active) |
| O=C(Nc1ccccc1C(=O)N1CCOCC1)c1ccc(Cl)cc1 | -14.3% (inactive) |
| COC(CCN(C)C)(c1ccccc1)c1ccccc1 | 3.06% (inactive) |
| COC(=O)c1ccc(CN2CCC(CO)(Cc3ccc(OC)cc3)CC2)cc1 | 31.7% (active) |
| COc1cccc(OCC(=O)NNC(=O)c2cnccn2)c1 | 12.6% (inactive) |
| Cc1cccc(CS(=O)(=O)c2ncc(Cl)c(C(=O)Nc3ccc(F)cc3)n2)c1 | 33.5% (active) |
| c1ccc2c(c1)OCC(CNc1ncnc3nc[nH]c13)O2 (stereo unspecified) | 65.3% (active) |
| O=C1CCCc2nn(-c3ccccc3)nc21 | 2.29% (inactive) |
| Cc1ccc2cc(C#N)c(NCCNC(=S)NCCCN3CCOCC3)nc2c1 | -4.3% (inactive) |
| CN(Cc1ccc(F)cc1Cl)S(=O)(=O)c1cccs1 | -1.2% (inactive) |
| CN(CCc1ccccc1)c1ccc([N+](=O)[O-])cn1 | 10.7% (inactive) |
| COc1cccc(CNCCc2c[nH]c3ccccc23)c1OCc1ccccc1F | 27.2% (active) |
| O=c1[nH]c2ccccc2n1C1CCN(CCOc2ccccc2)CC1 | -13.4% (inactive) |
| Cc1ccc(C(=O)N2CCCc3ccccc32)c(Cl)c1 | -5.91% (inactive) |

| SMILES | inhibition |
| --- | --- |
| CC1CCc2c(sc3c2C2=NS(=O)(=O)CCN2C=N3)C1 (stereo unspecified) | -3.55% (inactive) |
| C=CCC1(CC=C)CCCN1C(=O)c1cc(COc2ccc(-n3cncn3)cc2)on1 | 28.6% (active) |
| O=C(Cc1csc(Nc2nc(=S)[nH]c3ccccc23)n1)NCCCN1CCN(c2cccc(Cl)c2)CC1 | 32.6% (active) |
| O=C1CCc2cc(S(=O)(=O)Nc3ccc(C(F)(F)F)cc3)cc3c2N1CC3 | -14.8% (inactive) |
| CCCOc1ccc(F)cc1-c1cc(C(=O)Nc2ccc(F)c(Cl)c2)[nH]n1 | 28% (active) |
| Nc1c(C(=O)Nc2ccc3c(c2)OCCO3)nnn1Cc1ccccc1 | 1.65% (inactive) |
| O=C(Nc1ccc(F)cc1)C1CCN(C(=O)c2ccc([N+](=O)[O-])cc2)CC1 | -7.19% (inactive) |
| Cc1onc(-c2ccccc2)c1-c1nnc(COC(=O)c2ccc(N(C)C)cc2)o1 | 62.4% (active) |
| N=c1c2c3c(sc2ncn1CCCN1CCOCC1)CCCCC3 | 10.8% (inactive) |
| O=C(O)CC12CC3CC(C1)CC(n1ncc(NCc4ccc(F)cc4)c(Cl)c1=O)(C3)C2 | 4.05% (inactive) |
| CCOc1ccc(S(=O)(=O)N(CC(=O)NCC(F)(F)F)Cc2ccco2)cc1 | -2.55% (inactive) |
| OC(C#CCN1CCOCC1)(c1ccccc1)C1CCCCC1 (stereo unspecified) | 10.4% (inactive) |
| CCN(CC)N=Nc1cccc(NC(C)=O)c1 | 5.94% (inactive) |
| Cc1c(C(=O)NC2CCCCC2)oc2ccccc12 | -11.4% (inactive) |
| CCCOc1ccc(F)cc1-c1cc(C(=O)Nc2ccc(F)cc2)[nH]n1 | -2.62% (inactive) |
| Cc1cc2cc(CNC(=O)c3ccc(S(=O)(=O)N4CCOCC4)cc3)ccc2[nH]1 | 28.9% (active) |
| CCN(CC(=O)Nc1ccc(NC(C)=O)cc1)C(=O)C1CC(=O)N(Cc2ccc(C)cc2)C1 (stereo unspecified) | -10% (inactive) |
| COc1ccc(CN2CCCC(C(=O)N3CCCCC3)C2)cc1 (stereo unspecified) | 1.76% (inactive) |
| CCn1c2ccccc2c2cc(NC(=S)N3CCOCC3)ccc21 | 3.52% (inactive) |
| COc1ccc(-c2nc(N)sc2C2(O)C(=O)Nc3c(Br)cc(F)cc32)cc1OC (stereo unspecified) | -0.95% (inactive) |
| COc1ccc(C(CNCC(=O)Nc2ccccc2F)N(C)C)cc1 (stereo unspecified) | -5.27% (inactive) |
| O=C(CNS(=O)(=O)c1ccc(Br)s1)N1CCN(C(=O)c2ccco2)CC1 | -1.1% (inactive) |
